Assay results: the supplement of paper PMC5662767
Where a name gives a salt, the structure may show the parent alone.

Tested on: Drosophila S2 cl14 SmoIP sensor cells
Assay: normalized SmoIP GFP fluorescence (untreated unstimulated = 0%, untreated Hh-stimulated = 100%); higher = more Smo activation sensor fluorescence
Details: compound concentration: 2 uM, 24 h
[1] = stimulation: Hh conditioned medium (+Hh)
[2] = stimulation: mock conditioned medium (-Hh)
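Note: flow cytometry read-out as median GFP intensity of gated cells, compounds added 30 min before Hh-conditioned or mock medium, mock-treated cells serving as unstimulated baseline.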

SMILES | normalized SmoIP GFP fluorescence [1] | normalized SmoIP GFP fluorescence [2]
C[C@]1(O)C[C@@H](c2nc(-c3ccc4ccc(-c5ccccc5)nc4c3)c3c(N)nccn32)C1 | 108% | -11%
Cn1cc(CNCC2CCN(c3ncc(C(=O)NO)cn3)CC2)c2ccccc21 | 268% | 60.6%
CCn1cc(-c2ccnc3[nH]c(-c4cccc(CN(C)C)c4)cc23)c(-c2ccc(NC(=O)N(C)C)cc2)n1 | 173% | -0.747%
CCN1CCCC1CNC(=O)c1cc(S(=O)(=O)CC)c(N)cc1OC (stereo not given) [Amisulpride] | 111% | 3.51%
CC(C)C[C@@H](C(=O)N[C@H](C(=O)OC1CCCC1)c1ccccc1)[C@H](O)C(=O)NO [CHR-2797(Tosedostat)] | 108% | 3.72%
CC(C)C1CCC(C(=O)N[C@H](Cc2ccccc2)C(=O)O)CC1 (stereo not given in full) [Nateglinide(Starlix)] | 110% | -4.71%
CNC(=O)c1cc(Oc2ccc(NC(=O)Nc3ccc(Cl)c(C(F)(F)F)c3)c(F)c2)ccn1 | 100% | 27.4%
NCC(=O)Nc1ccc(-n2nc(C(F)(F)F)cc2-c2ccc3c(ccc4ccccc43)c2)cc1 | 100% | 0.812%
O=C(O)C1(Cc2cccc(Nc3nccs3)n2)CCC(Oc2cccc(Cl)c2F)CC1 (stereo not given) | 179% | 24.4%
CCc1c2c(nc3ccc(O)cc13)-c1cc3c(c(=O)n1C2)COC(=O)[C@]3(O)CC | 95.2% | 5.3%
Cc1cnc(-c2cnc(NCCNc3ccc(C#N)cn3)nc2-c2ccc(Cl)cc2Cl)[nH]1 | 118% | -0.151%
Cn1cc(C2=C(c3ccc(Cl)cc3Cl)C(=O)NC2=O)c2ccccc21 | 115% | 16.5%
CS(=O)(=O)N1CCc2c(-c3cnc(N)nc3)nc(N3CCOCC3)nc21 | 134% | -15.8%
Nc1cccc2c1CN(C1CCC(=O)NC1=O)C2=O (stereo not given) [Lenalidomide] | 115% | 28.7%
CC(=O)N1CCN(CCOc2ccc(C3CCN(C4=Nn5c(nnc5C(F)(F)F)CC4)CC3)cc2)CC1 | 192% | 15%
NS(=O)(=O)c1ccc(NC(=O)Nc2ccc(F)cc2)cc1 | 101% | -3.05%
COc1c(C)cnc(Cn2cnc3c(Cl)nc(N)nc32)c1C | 121% | 34.5%
Nc1cccc(-c2cc3c(Oc4cccc(O)c4)ncnc3[nH]2)c1 | 96.5% | 0.812%

SMILES | normalized SmoIP GFP fluorescence [1] | normalized SmoIP GFP fluorescence [2]
Cn1cnc2c(F)c(Nc3ccc(Br)cc3F)c(C(=O)NOCCO)cc21 | 138% | 23%
CCCCc1oc2ccccc2c1C(=O)c1cc(I)c(OCCN(CC)CC)c(I)c1 [amiodarone-hcl] | 112% | 1.69%
O=[N+]([O-])c1ccc2c(c1)S(=O)(=O)C=C2 [stattic] | 116% | -1.74%
Cc1c(Cl)cccc1Nc1ccccc1C(=O)O [tolfenamic-acid] | 88.3% | -15.3%
CC(=O)[C@H]1CC[C@H]2[C@@H]3CC=C4C[C@@H](O)CC[C@]4(C)[C@H]3CC[C@]12C [pregnenolone] | 116% | 8.09%
Cn1cnc(N)c2ncnc1-2 [3-methyladenine] | 111% | -4.89%
O=C(Nc1cccc(Cl)c1)Nc1ncc(CCNc2ncnc3ccsc23)s1 | 127% | 11%
FC(F)c1nc2ccccc2n1-c1nc(N2CCOCC2)nc(N2CCOCC2)n1 | 90.8% | -6.73%
Cc1onc(-c2ccccc2)c1-c1ccc(S(N)(=O)=O)cc1 [valdecoxib] | 104% | -5.49%
COc1cc2c(N3CCN(C(=O)Nc4ccc(OC(C)C)cc4)CC3)ncnc2cc1OCCCN1CCCCC1 [Tandutinib-(MLN518)] | 99.7% | 1.89%
COc1cc(OC)c(/C=C/S(=O)(=O)Cc2ccc(OC)c(NCC(=O)O)c2)c(OC)c1 | 79.7% | -1.34%
C=CC(=O)Nc1cccc(Nc2nc(Nc3ccc(N4CCN(C(C)=O)CC4)cc3OC)ncc2C(F)(F)F)c1 | 61.9% | 44%
Cc1cc(C)c(CNC(=O)c2cc(-c3ccc(CN4CCOCC4)cc3)cc3c2cnn3C2CCCC2)c(=O)[nH]1 | 104% | -0.264%
CCOC(=O)[C@H](CCc1ccccc1)N[C@@H](C)C(=O)N1CCC[C@H]1C(=O)O [Enalapril-maleate(Vasotec)] | 97.8% | -15.1%
Cc1ccc(S(=O)(=O)c2ccc([N+](=O)[O-])o2)cc1 | 144% | 21.3%
Cn1c(N2CCCCS2(=O)=O)nc(C(=O)NCc2ccc(F)cc2)c(O)c1=O | 99.7% | -2.42%
O=C(NCc1cccc(O)c1)Nc1nc(-c2ccncc2)cs1 | 107% | -2.93%
